Screening results (PubChem BioAssay)
Tb PFK block: blocks T. brucei phosphofructokinase. 0.17% of 330,000 active. T. brucei PFK, ADP-Glo luminescence. Potency, µM (series often up to 57.5 µM), without a hit: top-dose activity, negative = inhibition, usual class: inhibitors. AID 485367;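 note: 0% = uninhibited 1x PFK enzyme wells and -100% = no-enzyme wells; nearly all actives have a fitted effect of over 60% in size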
Target sequence (O15648 whole entry, looked up): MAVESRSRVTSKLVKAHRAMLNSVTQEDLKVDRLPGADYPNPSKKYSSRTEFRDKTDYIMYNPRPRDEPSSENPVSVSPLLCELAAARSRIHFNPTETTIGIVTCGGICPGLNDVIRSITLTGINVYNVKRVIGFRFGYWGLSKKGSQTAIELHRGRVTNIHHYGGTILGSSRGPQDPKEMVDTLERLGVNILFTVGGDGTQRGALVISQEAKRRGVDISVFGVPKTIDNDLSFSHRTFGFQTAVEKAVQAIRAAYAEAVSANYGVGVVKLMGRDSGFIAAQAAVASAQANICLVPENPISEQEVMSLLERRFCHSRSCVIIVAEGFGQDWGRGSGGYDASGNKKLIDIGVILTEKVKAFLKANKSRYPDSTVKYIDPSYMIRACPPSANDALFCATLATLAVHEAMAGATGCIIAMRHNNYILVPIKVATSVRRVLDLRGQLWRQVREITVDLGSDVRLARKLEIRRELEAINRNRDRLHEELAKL
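Compounds were pin-transferred as a titration series up to 57 uM into substrate buffer (0.5 mM F6P, 0.1 mM ATP, pH 8.0), then 1.25 nM PFK was added and reactions ran 45 min before ADP-Glo detection.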
Chronic BCR inh: blocks chronic active B-cell receptor signaling; ABC-DLBCL IkBa-CBG/CBR reporter, luminescence ratio, 4 h; Potency, µM (titrated, usually from 46.1 µM), for inactives: top-dose activity change, negative = inhibition, most hits filed as inhibitors; 0.05% of 340,000 active; AID 493014; active = well fitted inhibition curve with a large enough effect in the signal ratio, with a control signal flat, not every such curve was filed as active; inconclusive = small, poorly fitted or top-dose-only effect, or effect the other way, or a change in a side signal; the % refers to the signal ratio;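 note: plate controls were basal doxycycline-induced cells for no effect and cells given 10 µM MG132 for full effect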
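Cell line TMD8 (human ABC DLBCL), stably expressing tet-inducible CBG68-IkBa fusion and CBR; IMDM/0.5% FBS; cpd up to 46 uM; dox induction, 4 h, 37C/5% CO2; dual luminescence; green/red ratio; MG132 control.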
B2AR arrestin: recruits beta-arrestin to the human beta2-adrenergic receptor; 0.02% of 330,000 active; beta-arrestin recruitment to beta2AR, cell-based reporter; Potency, µM (doses to about 46.1 µM), for the others: top-dose activation, actives largely listed as activators;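 note: 0% = DMSO controls and full agonism = EC100 isoproterenol or metaproterenol; nearly all actives have a fitted effect of over 65% in size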
MBNL1 CUG block: blocks human MBNL1 binding to CUG repeat RNA; Q9NR56; TR-FRET MBNL1-His/biotin-(CUG)12 binding, 665/545 ratio; Potency, µM (titrated, usually from 57.5 µM), without a hit: at the top dose activity change, negative = inhibition, most hits filed as inhibitors; 0.036% of 280,000 active; active = well fitted inhibition curve with a large enough effect in the signal ratio, with a control signal flat, not every such curve was filed as active; inconclusive = small, poorly fitted or top-dose-only effect, or effect the other way, or a change in a side signal; inactive = no such curve, though single readings can be large or run the other way; the % refers to the signal ratio
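TR-FRET readout: Ex 340 nm, 665/545 nm emission ratio, normalized to buffer-only (basal) and MBNL1-(CUG)12 controls. Complex of MBNL1-His with Biotin-(CUG)12, compounds 92 nM–58 uM, incubated 60 min at room temperature.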
The depositor's hits bear a star; u = inconclusive; x = not tested or not shown; [ ] = dose if it differs, or a comment. Shown are actives, neighbours in structure and some others; about 0.27% of the full set was active somewhere. Unless noted, calls come from the whole dose curve; as a rule, active = well fitted curve in the direction sought with a large enough effect; inconclusive = small, poorly fitted or top-dose-only effect, or another doubt; inactive = no such curve, though single readings can be large; an effect the other way counts as inactive or inconclusive. Unless noted, % is set by controls: 0 for no effect and ±100 for the full control effect; potency is the fitted concentration of half-maximal effect.

SMILES | Tb PFK block | Chronic BCR inh | B2AR arrestin | MBNL1 CUG block
COc1ccc(C(=O)NNC(=O)c2ccccn2)cc1 | 15µM* | u | -1% | -25%
CNC(=O)Nc1ccc2nc(C)sc2c1 | -3% | 21% | 0% | -15%
O=[N+]([O-])c1cc(Cl)c2cccnc2c1O | 3% | 11µM* | 0% | u
C=C(Cl)CSC(=S)N(CC)CC | -15% | 8% | -1% | x
O=C(NC1CC(=O)N(c2ccc(F)cc2)C1)c1ccc2c(c1)OCO2 (stereo not given) | x | 0% | x | x
Cc1ccc(-c2ccc(/C=N/NC(N)=S)o2)cc1 | 2% | 22µM* | u | u
COc1ccc2c(c1)c(/C=N/Nc1nc3ccccc3[nH]1)c(C)n2C | 0% | 16µM* | 0% | x
CCCNS(=O)(=O)c1cccc(C(=O)OCc2cc(=O)oc3cc(OC)ccc23)c1 | 3% | 13µM* | 0% | 108%
COc1cccc(N2CC(C(=O)Nc3ccc(C(=O)OC(C)C)cc3)CC2=O)c1 (stereo not given) | 0% | u | -1% | -10%
Cc1ccccc1OCCn1cnc2c(N)ncnc21 | 4% | 18µM* | 0% | -12%
Cc1ccc(N2C(=O)CS(=O)C(c3ccccc3)C2=O)cc1C (stereo not given) | u | u | 0% | -2%
Cc1ccccc1OCCn1c(=S)[nH]c2c(N)ncnc21 | u | 1% | 0% | -7%
COc1ccc(C(=O)O/N=C(\N)c2ccccn2)cc1 | 15µM* | u | 0% | 6%
Cc1cccc(NC(=O)c2cc(NC(=O)c3ccco3)ccc2Cl)n1 | -3% | 23µM* | 0% | 2%
O=C(CSc1ncccn1)NCc1ccc2c(c1)OCO2 | -1% | 7% | 0% | -1%
Cc1ccc(SSc2cc(C)ccc2N)c(N)c1 | 21µM* | u | -2% | x
O=C(NCCCN1CCCC1=O)c1ccc(NS(=O)(=O)c2ccc(F)cc2)cc1 | -1% | 8% | 0% | x
CCSc1nnc2ccc(-c3ccc(OC)c(OC)c3)nn12 | 2% | 7.9µM* | 0% | u
COc1ccc(NS(=O)(=O)c2cc(-c3cnc(C4CC4)o3)ccc2C)cc1 | -2% | 13µM* | 0% | -6%
Oc1ccccc1/C=N/Nc1nc2ccccc2o1 | -11% | u | 14µM* | 8%
Cc1cccc(-n2ncc3c(N4CCN(CCO)CC4)ncnc32)c1 | x | 2% | x | x
COc1ccc(CN(C(=S)Nc2ccccc2)C2CC(=O)N(c3ccc(F)cc3)C2=O)cc1 (stereo not given) | 0% | 0% | 7% | 1%
COc1ccc(-n2c(/C=C/c3cccc4ccccc34)nc3ccccc3c2=O)cc1OC | x | -2% | x | x
C=CCNC(=O)Nc1ccc2nc(C)sc2c1 | 0% | -10% | -1% | 32µM*
COc1ccccc1C1CC(=O)Nc2cc3c(cc21)OCCO3 (stereo not given) | 1% | 23µM* | -1% | -10%
SMILES | Tb PFK block | Chronic BCR inh | B2AR arrestin | MBNL1 CUG block
COc1ccc(N2C(=O)CS/C2=N\C(=S)Nc2ccccc2)cc1 | 0% | 10µM* | 5.6µM* | x
CCOc1ccccc1N=NC1C(=O)N(C(N)=S)N=C1C (stereo not given) | 0% | u | 1.1µM* | 0%
CC1(C)CC(=O)C=C(NCc2ccc(Cl)c(Cl)c2)C1 | u | -6% | 0% | -7%
COc1ccc(Nc2ncnc3c2cnn3-c2ccc(C)cc2C)cc1 | x | 3% | x | x
Cc1ccc(Cn2c(CN3CCC(C(=O)NCc4cccnc4)CC3)cc3ccccc32)cc1 | x | -26% | x | x
Cn1nc(-c2ccc(C(=O)NCCO)cc2)c2ccccc2c1=O | -21% | -15% | 5.6µM* | -3%
CCC(=O)Nc1ccc(S(=O)(=O)Nc2ncccn2)cc1 | 2% | 5% | 3% | -5%
Cc1ccc(S(=O)(=O)CNC(=S)c2cccc(C)c2)cc1 | -14% | 18µM* | 2% | -15%
Oc1c(CN2CCc3ccccc3C2)cc(Cl)c2cccnc12 | -5% | u | 7.1µM* | 37%
N#C/C(=C\c1c(Cl)cccc1Cl)c1nc2ccccc2o1 | 14% | -10% | 23µM* | 5%
CN1CCN(Cc2cc(COCc3ccccc3)c3cccnc3c2O)CC1 | 17% | u | 2.5µM* | u
O=C(CCNC(=O)c1ccccc1Cl)Nc1ccc(S(=O)(=O)Nc2nccs2)cc1 | -6% | 1% | -1% | x
Cc1onc(-c2ccccc2Cl)c1C(=O)Nc1cccc(S(=O)(=O)NC2=NCCC2)c1 | 1% | -3% | -1% | x
O=C(Cc1ccccc1)NNC(=O)Nc1ccc(Cl)c(Cl)c1 | 0% | u | -1% | -7%
Cc1cccc(NC(=O)c2cc(NC(=O)C3CCCCC3C(=O)O)ccc2Cl)n1 (stereo not given) | 1% | -1% | 0% | -3%
COc1ccccc1NS(=O)(=O)c1cc(-c2cnc(C3CC3)o2)ccc1C | -1% | u | 0% | -9%
O/N=C1/CC/C(=N\O)c2nn(-c3ccccc3)nc21 | -4% | 5.8µM* | 0% | -10%
COc1ccccc1NC(=O)N1CCC(c2nc3cc(C)c(C)cc3[nH]2)CC1 | -1% | 18µM* | 0% | -17%
Oc1ccc(CNCc2ccc3c(c2)OCO3)c2cccnc12 | 2% | 15µM* | 14% | x
COc1cn(CC(=O)Nc2cccc(C)c2)c(CN2CCCCC2)cc1=O | x | 2% | x | x
O=C(CCOc1ccccc1)Nc1ccc(S(=O)(=O)Nc2ncccn2)cc1 | -25% | 0% | 0% | x
CC(=O)Nc1ccc(C(=O)NNC(=O)CCc2ccccc2)cc1 | 0% | -8% | -1% | -4%
CCCC/C(O)=C/c1nc2ccccc2[nH]c1=O | 0% | 15µM* | 0% | u
COc1ccc(CC(=O)Nc2ccc(S(=O)(=O)Nc3nccc(C)n3)cc2)cc1 | -5% | -3% | 0% | -3%
O=C(COc1ccc(Br)cc1)N1CCNC1=O | 2% | 0% | 0% | -8%
SMILES | Tb PFK block | Chronic BCR inh | B2AR arrestin | MBNL1 CUG block
C=CCn1c(-c2ccccc2)c[nH]c1=S | u | u | u | 1%
COc1ccc(-c2noc(CSc3nc(N)c(-c4ccccc4)c(=O)[nH]3)n2)cc1 | -3% | 16µM* | 0% | 1%
O=c1/c(=C/c2ccccn2)sc2nc3ccccc3n12 | 1% | u | -1% | 7%
Cc1cnn(CCC(=O)NNC(=S)NCC(C)C)c1 | 0% | 18µM* | 0% | -8%
NC(=S)N/N=C1\CC(c2ccc3c(c2)OCCCO3)Oc2ccc(F)cc21 (stereo not given) | -20% | 18µM* | u | u
C=CCn1c(-c2ccc(Cl)cc2)c[nH]c1=S | -6% | u | 20µM* | 111%
CCN(CC)C(=S)SSC(=S)N(CC)CC | u | u | 0.65µM* | 81%
O=[N+]([O-])c1cc(F)c2cccnc2c1O | 1% | 16µM* | -1% | u
Cc1ccc(C2=NN(CC(=O)NCCCN(CC(C)C)CC(C)C)C(=O)CC2)cc1 | x | 7% | x | x
NC(=S)NNC(=O)Nc1ccc(Cl)c(Cl)c1 | 17µM* | -1% | -3% | x
